# Assay results reported in the supplement of paper PMC8728848.
# The entries come from a sample that favours the strongest signals as a whole.
# B1: Gal 3 (Homo sapiens), P17931 (protein)
# chain: MADNFSLHDALSGSGNPNPQGWPGAWGNQPAGAGGYPGASYPGAYPGQAPPGAYPGQAPPGAYHGAPGAYPGAPAPGVYPGPPSGPGAYPSSGQPSAPGAYPATGPYGAPAGPLIVPYNLPLPGGVVPRMLITILGTVKPNANILDFQRGNDVAFHFNPRFNENNRRVIVCNTKLDNNWGREESQSVFPFESGKPFKIQVLVEPDHFKVAVNDAHLLQYNHRVKKLNEISKLGISGDIDLTSASYTMI
# What was measured:
# Experiment in all cases: glycan array binding signal (z-score within array); higher = stronger binding
# Details in all cases: glycan notation: IUPAC condensed, linker removed; mutation: R186S
# [1] = target: Neu5Ac(a2-3)Gal(b1-3)[Neu5Ac(a2-3)Gal(b1-4)]GlcNAc
# Outline: (§1)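 The Consortium for Functional Glycomics database supplied 3228 glycan arrays, of which those lacking an available protein sequence were dropped. The binding signal, a within-array Z-score, was averaged across arrays of the same protein sequence and across linkers. Negative scores can be read as non-binding.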
# [2] = target: Neu5Ac(a2-3)Gal(b1-4)[Fuc(a1-3)]GlcNAc(b1-3)GalNAc
# Outline: as §1
# [3] = target: Neu5Ac(a2-3)GalNAc(b1-4)GlcNAc
# Outline: as §1
# [4] = target: Neu5Ac(a2-6)Gal(b1-4)GlcNAc(b1-2)Man(a1-3)[Gal(b1-4)GlcNAc(b1-2)Man(a1-6)]Man(b1-4)GlcNAc(b1-4)GlcNAc
# Outline: as §1
# [5] = target: Neu5Ac(a2-6)Gal(b1-4)GlcNAc(b1-2)Man(a1-3)[Neu5Ac(a2-6)Gal(b1-4)GlcNAc(b1-2)Man(a1-6)]Man(b1-4)GlcNAc(b1-4)GlcNAc
# Outline: as §1
# [6] = target: Neu5Ac(a2-6)Gal(b1-4)GlcNAc(b1-3)Gal(b1-3)GlcNAc
# Outline: as §1
# [7] = target: Neu5Ac(b2-6)Gal(b1-4)GlcNAc
# Outline: as §1
# [8] = target: Neu5Ac(b2-6)GalNAc
# Outline: as §1
# [9] = target: Neu5Ac9Ac(a2-3)Gal(b1-3)GlcNAc
# Outline: as §1
binder,measurement,setting,value
B1,glycan array binding signal (z-score),[1],-0.076
same,glycan array binding signal (z-score),[2],0.182
same,glycan array binding signal (z-score),[3],-0.062
same,glycan array binding signal (z-score),[4],0.028
same,glycan array binding signal (z-score),[5],-0.05
same,glycan array binding signal (z-score),[6],-0.061
same,glycan array binding signal (z-score),[7],-0.083
same,glycan array binding signal (z-score),[8],-0.023
same,glycan array binding signal (z-score),[9],-0.069
